In ChEMBL document CHEMBL1961873, “Compounds: GSK PKIS; Assays: Nanosyn kinase panel” (2012):

How the values were obtained:
[1] = target: RAC-alpha serine/threonine-protein kinase (Homo sapiens) (UniProt P31749); details: at 0.1 µM
[2] = target: RAC-alpha serine/threonine-protein kinase (Homo sapiens) (UniProt P31749); details: at 1 µM
[3] = target: RAC-beta serine/threonine-protein kinase (Homo sapiens) (UniProt P31751); details: at 0.1 µM
[4] = target: RAC-beta serine/threonine-protein kinase (Homo sapiens) (UniProt P31751); details: at 1 µM
[5] = target: RAC-gamma serine/threonine-protein kinase (Homo sapiens) (UniProt Q9Y243); details: at 0.1 µM
Chain of RAC-gamma serine/threonine-protein kinase (Homo sapiens) (Q9Y243 whole entry): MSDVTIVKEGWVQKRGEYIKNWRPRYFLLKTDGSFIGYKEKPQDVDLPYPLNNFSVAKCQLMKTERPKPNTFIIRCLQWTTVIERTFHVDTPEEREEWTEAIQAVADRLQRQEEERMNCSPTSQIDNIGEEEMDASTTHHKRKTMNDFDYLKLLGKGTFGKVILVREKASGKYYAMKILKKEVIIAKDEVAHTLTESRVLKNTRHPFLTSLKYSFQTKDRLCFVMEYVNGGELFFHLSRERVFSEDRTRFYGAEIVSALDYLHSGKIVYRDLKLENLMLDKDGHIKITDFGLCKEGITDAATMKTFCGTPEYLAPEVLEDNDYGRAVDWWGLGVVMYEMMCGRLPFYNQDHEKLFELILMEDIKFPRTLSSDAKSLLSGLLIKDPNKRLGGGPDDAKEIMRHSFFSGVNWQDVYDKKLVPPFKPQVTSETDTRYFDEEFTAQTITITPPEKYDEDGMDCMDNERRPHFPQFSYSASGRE

[6] = target: RAC-gamma serine/threonine-protein kinase (Homo sapiens) (UniProt Q9Y243); details: at 1 µM
[7] = target: G protein-coupled receptor kinase 6 (Homo sapiens) (UniProt P43250); details: at 0.1 µM
Chain of G protein-coupled receptor kinase 6 (Homo sapiens) (P43250 whole entry, looked up): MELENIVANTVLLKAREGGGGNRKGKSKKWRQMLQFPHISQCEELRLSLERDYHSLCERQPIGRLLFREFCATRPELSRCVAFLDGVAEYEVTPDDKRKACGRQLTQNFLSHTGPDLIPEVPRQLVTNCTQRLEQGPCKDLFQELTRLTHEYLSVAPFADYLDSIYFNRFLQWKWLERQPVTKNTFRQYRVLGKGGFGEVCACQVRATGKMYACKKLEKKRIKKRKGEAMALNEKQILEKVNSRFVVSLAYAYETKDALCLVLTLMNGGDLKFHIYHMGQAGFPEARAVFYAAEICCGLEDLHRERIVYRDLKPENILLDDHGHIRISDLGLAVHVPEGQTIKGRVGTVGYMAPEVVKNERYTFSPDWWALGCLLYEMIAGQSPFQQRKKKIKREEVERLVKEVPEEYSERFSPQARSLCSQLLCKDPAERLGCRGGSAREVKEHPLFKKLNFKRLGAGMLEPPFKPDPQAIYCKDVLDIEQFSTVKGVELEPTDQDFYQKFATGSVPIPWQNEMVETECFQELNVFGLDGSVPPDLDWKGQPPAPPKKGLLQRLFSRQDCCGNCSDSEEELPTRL

[8] = target: G protein-coupled receptor kinase 6 (Homo sapiens) (UniProt P43250); details: at 1 µM
[9] = target: T1, Rhodopsin kinase GRK7 (Homo sapiens) (UniProt Q8WTQ7); details: at 0.1 µM
T1 sequence (whole entry): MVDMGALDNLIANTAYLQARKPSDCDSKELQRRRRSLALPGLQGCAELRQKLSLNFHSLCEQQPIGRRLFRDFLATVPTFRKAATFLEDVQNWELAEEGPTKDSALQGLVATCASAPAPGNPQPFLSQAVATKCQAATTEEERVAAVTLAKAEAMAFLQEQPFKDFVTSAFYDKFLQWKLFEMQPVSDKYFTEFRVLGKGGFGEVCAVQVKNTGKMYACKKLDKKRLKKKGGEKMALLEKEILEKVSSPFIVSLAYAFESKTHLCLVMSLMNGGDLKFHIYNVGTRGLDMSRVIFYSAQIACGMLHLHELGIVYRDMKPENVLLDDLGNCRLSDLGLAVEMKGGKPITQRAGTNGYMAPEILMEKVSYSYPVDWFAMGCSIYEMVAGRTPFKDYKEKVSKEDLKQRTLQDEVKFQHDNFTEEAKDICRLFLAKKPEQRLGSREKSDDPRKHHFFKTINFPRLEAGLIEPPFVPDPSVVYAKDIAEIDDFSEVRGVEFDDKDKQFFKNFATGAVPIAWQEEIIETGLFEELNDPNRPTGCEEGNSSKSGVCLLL

[10] = target: T1, Rhodopsin kinase GRK7 (Homo sapiens); details: at 1 µM

Chain of RAC-alpha serine/threonine-protein kinase (Homo sapiens) (P31749 whole entry): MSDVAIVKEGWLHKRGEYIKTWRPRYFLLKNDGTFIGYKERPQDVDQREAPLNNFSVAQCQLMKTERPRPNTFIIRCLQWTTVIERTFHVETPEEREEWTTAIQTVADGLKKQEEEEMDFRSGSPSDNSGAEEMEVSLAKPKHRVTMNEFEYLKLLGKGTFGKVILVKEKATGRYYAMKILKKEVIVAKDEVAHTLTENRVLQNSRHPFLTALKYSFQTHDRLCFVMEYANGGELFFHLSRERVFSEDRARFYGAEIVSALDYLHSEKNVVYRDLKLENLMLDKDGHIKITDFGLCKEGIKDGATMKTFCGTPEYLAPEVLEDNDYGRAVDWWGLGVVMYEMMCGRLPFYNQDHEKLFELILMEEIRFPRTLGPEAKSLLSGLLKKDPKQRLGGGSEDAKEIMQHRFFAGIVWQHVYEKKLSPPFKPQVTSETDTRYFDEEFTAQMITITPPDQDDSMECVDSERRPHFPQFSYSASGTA
Chain of RAC-beta serine/threonine-protein kinase (Homo sapiens) (P31751 whole entry): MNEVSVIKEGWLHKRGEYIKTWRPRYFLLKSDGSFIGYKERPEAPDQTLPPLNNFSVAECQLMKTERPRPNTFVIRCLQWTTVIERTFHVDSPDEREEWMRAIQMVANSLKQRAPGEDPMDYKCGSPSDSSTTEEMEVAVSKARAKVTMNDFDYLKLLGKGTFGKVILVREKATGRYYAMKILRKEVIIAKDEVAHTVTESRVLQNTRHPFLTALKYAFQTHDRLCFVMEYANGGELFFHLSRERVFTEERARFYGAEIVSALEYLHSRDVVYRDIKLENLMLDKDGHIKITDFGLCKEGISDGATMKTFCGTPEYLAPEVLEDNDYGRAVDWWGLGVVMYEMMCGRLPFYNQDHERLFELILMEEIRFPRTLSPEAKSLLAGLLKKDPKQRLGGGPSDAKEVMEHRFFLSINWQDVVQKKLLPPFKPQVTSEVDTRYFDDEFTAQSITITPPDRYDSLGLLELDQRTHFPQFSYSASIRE

Structure (SMILES) | inhibition [1] | inhibition [2] | inhibition [3] | inhibition [4] | inhibition [5] | inhibition [6] | inhibition [7] | inhibition [8] | inhibition [9] | inhibition [10]
CN1CCN(CCCNc2nc3ccc(Oc4ccc(NC(=O)Nc5cc(C(F)(F)F)ccc5F)cc4)cc3[nH]2)CC1 | -3.71% | -3.59% | -3.19% | -0.85% | -3.05% | -2.98% | 0.32% | -5.54% | 1.12% | -3.95%
Cc1ccc(C(=O)NC(C)C)cc1-c1ccc(C(=O)NCC2CC2)cc1 | -2.54% | -2.49% | -4.74% | -3% | -3.94% | -1.32% | -3.15% | -2.12% | -1.17% | -7.32%
Fc1ccc(-c2ncn(C3CCNCC3)c2-c2ccnc(Oc3ccc4c(c3)OCO4)n2)cc1 | 2.04% | 1.04% | 0.93% | 2.21% | 0.23% | 3.88% | 0.51% | 2.27% | 9.41% | 2.9%
NC(=O)c1cc(-c2ccncc2)cc(-c2ccccc2)c1N | 0.73% | 0.01% | 1.93% | 2.56% | 0.25% | 3.46% | 3.52% | 3.56% | 5.22% | 9.17%
NS(=O)(=O)c1ccc(N/N=C2\C(=O)Nc3ccc(-c4cnco4)cc32)cc1 | -3.71% | -3.3% | -3.63% | -1.8% | -3.1% | -0.96% | -0.25% | 2.71% | 8.59% | 7.29%
O=C(Nc1n[nH]c2nc(-c3ccc(O)cc3)c(Br)cc12)C1CC1 | 0.84% | 2.07% | 2.21% | 3.12% | 3.32% | 12.5% | 11.6% | 32.6% | 5.77% | 17.4%
NCc1ccc(-n2c(-c3nonc3N)nc3cnccc32)cc1 | 3.84% | 15.8% | 3.5% | 15.1% | 1.72% | 20.5% | 5.51% | 7.31% | 9.11% | 15.5%
CCN(CC)Cc1ccc(Nc2nccc(-c3cnn4ncccc34)n2)cc1 | -2.02% | -1.93% | -2.76% | -2.22% | -1.29% | -1.26% | 2.33% | 1.08% | 10.6% | 3.71%
Fc1ccc(-c2ncn(CCCN3CCOCC3)c2-c2ccncc2)cc1 | 0.28% | -0.27% | 0.74% | 0.26% | -0.68% | 1.2% | -3.25% | -1.04% | -1.98% | 3.1%
NS(=O)(=O)c1ccc(Nc2cc(-c3ccc(O)c(F)c3)n[nH]2)cc1 | -3.05% | -2.1% | -3.37% | -1.69% | -3.06% | -2.28% | -2.35% | -0.57% | -9.14% | -0.64%
COc1cc2ncn(-c3cc(OCCc4ccccc4)c(C(N)=O)s3)c2cc1OC | 0.55% | 0.01% | 1.52% | 0.89% | 1.12% | -0.88% | -2.45% | -0.33% | 2.29% | 2.5%
COc1ccc(-c2ccc3c(NC(=O)C4CC4)n[nH]c3n2)cc1 | -0.03% | 0.55% | 0.33% | 0.37% | 3.49% | 0.37% | 5.32% | 9.55% | 2.9% | 10.4%
COC(=O)Nc1nc2ccc(Sc3ccc(NC(=O)Nc4cc(C(F)(F)F)ccc4F)cc3)cc2[nH]1 | 0.65% | 0.76% | -0.16% | -0.51% | 0.73% | 0.99% | 2.62% | -0.1% | -0.34% | -6.83%
CN(c1ccc(NC(=O)Nc2c(Cl)cccc2Cl)cc1)c1ccnc(Nc2cccc(CS(C)(=O)=O)c2)n1 | 0.48% | 1.09% | 0.5% | 2.1% | 3.21% | -0.15% | 3.24% | 3.8% | 3.79% | 1.55%
COc1cccc(-n2cnc3c(N/N=C/c4ccncc4)ncnc32)c1 | -4.15% | -3.41% | -3.57% | -4.73% | -4.17% | -3.32% | 2.45% | 8.28% | 1.71% | 5.64%
COc1ccc(C2=C(N3CCc4ccccc43)C(=O)NC2=O)cc1 | 0.6% | 0.96% | 2.65% | 1.87% | 1.01% | 2.72% | 8.72% | 8.49% | 27.9% | 20.3%
Fc1ccc(-c2ncn(C3CCNCC3)c2-c2ccnc(Oc3ccc(Oc4ccccc4)cc3)n2)cc1 | 1.23% | 1.87% | 1.23% | 1.51% | 2.28% | 4.62% | 3.64% | 6.73% | 10.9% | 3.4%

Structure (SMILES) | inhibition [1] | inhibition [2] | inhibition [3] | inhibition [4] | inhibition [5] | inhibition [6] | inhibition [7] | inhibition [8] | inhibition [9] | inhibition [10]
COc1cc2ncn(-c3cc(OCc4cccs4)c(C(N)=O)s3)c2cc1OC | -2.85% | -1.83% | -1.63% | -2.73% | -3.06% | -3.04% | 4.35% | 17.9% | 5.59% | 13%
N#Cc1ccc(Oc2nccc(-c3c(-c4ccc(F)cc4)ncn3C3CCNCC3)n2)cc1 | -0.06% | 0.41% | 0.99% | 3.57% | 2.37% | 2.2% | -0.24% | 2.68% | 8.83% | 5.35%
COc1cc(C)c(N(C)C(=O)CN(C)C)cc1Nc1nc(Nc2cccc(F)c2C(N)=O)c2cc[nH]c2n1 | -1.91% | -1.8% | -3.1% | -2.1% | -2.47% | -1.39% | 3.68% | 17.8% | -0.46% | -6.16%
Nc1nccc(-c2c(-c3ccc(F)cc3)ncn2C2CCC(O)CC2)n1 (stereo not given) | -1.5% | -1.14% | -2.08% | -1.44% | -1.82% | 0.5% | 1.78% | -1.92% | -3.24% | -1.89%
COc1cccc(/C=N/Nc2ncnc3c2cnn3-c2cccc(OC)c2)c1 | 1.02% | -0.26% | 2.42% | 1.51% | 2.66% | 3.67% | 5.6% | 4.38% | 9.5% | 5.51%
COc1ccc2ncn(-c3cc(O[C@H](C)c4ccccc4Cl)c(C(N)=O)s3)c2c1 | -3.63% | -2.95% | -2.65% | -2.8% | -2.12% | -1.2% | -0.3% | 0.35% | 8.25% | 2.33%
c1ccc(-c2n[nH]cc2-c2ccnc(-c3ccc(OCCN4CCOCC4)cc3)c2)nc1 | -0.28% | 0.23% | -0.23% | -0.3% | -0.26% | 0.6% | -5.07% | -7.11% | 1.66% | -0.22%
CN(C)CCCNc1nccc(-c2c(-c3ccc(F)cc3)nn3cc(C(F)(F)F)ccc23)n1 | -2.46% | -2.95% | -2.07% | -3.03% | -2.14% | -2.29% | 0.16% | -2.93% | -0.49% | -5.64%
CN(C)c1ccc2c(c1)/C(=C/Nc1ccc(S(N)(=O)=O)cc1)C(=O)N2 | 0.14% | -0.46% | 0.75% | 1.06% | 2.06% | 1.85% | 3.15% | 5.15% | 0.97% | 8.73%
NC(=O)c1cc(-c2ccc(F)cc2)cc(-c2ccncc2)c1N | 0.92% | 1.2% | 1.95% | 2.01% | 2.01% | 4.31% | 5.99% | 6.88% | 2.49% | 11.1%
c1ccc(Oc2ccc(Nc3ncc(-c4ccccc4)o3)cc2)cc1 | 0.05% | 0.39% | 0.18% | 0.15% | -0.09% | 1.21% | 2.54% | 0.81% | 2.37% | 2%
C[C@@H](Oc1cc(-n2cnc3ccc(OCC4CCN(C)CC4)cc32)sc1C(N)=O)c1ccccc1Cl | 0.75% | 0.38% | 1.73% | 2.79% | 0.98% | 3.81% | 4.28% | 9.48% | 10.8% | 9.71%
O=C(Nc1n[nH]c2cc(-c3ccccc3)ccc12)C1CC1 | 0.57% | -0.63% | 1.2% | 1.68% | 0.33% | 2.94% | 2.59% | 3.48% | 3.13% | 3.52%
O=C(Nc1n[nH]c2cc(-c3cc(F)ccc3F)ccc12)C1CC1 | 0.77% | 0.09% | 1.23% | 1.89% | 1.03% | 2.68% | 2.61% | 3.76% | 1.22% | 6.2%
Fc1ccc(-c2nc3n(c2-c2ccncc2)CCS3)cc1 | -2.42% | -2.29% | -1.68% | -1.83% | -1.74% | -2.44% | 2.79% | -0.16% | 2.77% | 5.18%
FC(F)(F)c1cccc(Nc2nccc(-c3cnn4nc(-c5ccccc5)ccc34)n2)c1 | 0.83% | 0.65% | 0.62% | 1.58% | 0.22% | -2.03% | -2.23% | -0.87% | 4.12% | 6.07%
CCS(=O)(=O)c1ccc(OC)c(Nc2ncc(-c3cccc(-c4ccccc4F)c3)o2)c1 | -0.24% | -0.11% | 0.25% | 0.43% | 1.02% | -0.29% | 1.94% | -0.56% | 0.7% | -0.85%
